The values below come from PubChem BioAssay (NCATS).

Test [1] can be described thus: Viability qHTS for spleen associated tyrosine kinase inhibitor (SYKi) naive MV4-11 cells (AID 1963823). Note: nearly all actives have a fitted effect of over 40% in size. In a few lines: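 Seeding of 500 SYKi-naive MV4-11 cells per well onto pre-dispensed compounds preceded a 72 hr incubation at 37 C. Luminescent CellTiter-Glo signal, read after 10 min at room temperature, reflected viable cells.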
(In qHTS, concentration-response curves come from the screen itself.)

Test [2] in a line: Viability qHTS for spleen associated tyrosine kinase inhibitor (SYKi) drug resistant MV4-11 cells (AID 1963824). Note: nearly all actives have a fitted effect of over 35% in size. An outline of the steps: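 SYK inhibitor-resistant MV4-11 AML cells, 500 per well, added to predispensed compounds and incubated 72 hr at 37 C, 5% CO2. Viability measured by CellTiter-Glo luminescence after 10 min at room temperature.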
A short description of test [3]: Cellular viability qHTS for adrenocortical cancer (ACC) cell line SW-13 (AID 1963989).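 For activity (max response): cells grown in serum-free medium with ITS supplement; % is set by controls: 0 for no effect and ±100 for the full control effect.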 Note: nearly all actives have a fitted effect of over 65% in size. Conditions: SW-13 ACC cells viability, CellTiter-Glo, 48 h; activity (max response): stronger effect = lower value. In a few lines: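 48 h treatment, SW-13 in ITS/DMEM serum-free; doses up to 46 uM; readout CellTiter-Glo luminescence; curve fit four-parameter logistic.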
Test [4] can be described thus: Cellular viability qHTS for adrenocortical cancer (ACC) cell line NCI-H295R (AID 1963990). Note: nearly all actives have a fitted effect of over 60% in size. In a few lines:
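Compound titrations (up to 46 uM final) are applied to NCI-H295R cultures for 48 h at 37C. Viable cell number is estimated by CellTiter-Glo signal, normalised to DMSO and doxorubicin controls.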

“And” between values parts separate entries of the source, which are not always exact repeats. Equal values may be shown once. Inconclusive results are not listed. A structure can be active in one record and inactive in another. The source made the active and inactive calls. Calls come from the whole dose curve; as a rule, active = well fitted curve in the direction sought with a large enough effect; inconclusive = small, poorly fitted or top-dose-only effect, or another doubt; inactive = no such curve, though single readings can be large; an effect the other way counts as inactive or inconclusive.
Potency is the fitted concentration of half-maximal effect.

In the case of `CC(/C=C/C(=O)NO)=C\[C@@H](C)C(=O)c1ccc(N(C)C)cc1`, the Potency in test [1] is 326 nM (active) and 296 nM (active); in test [2] it was 259 nM (active) and 332 nM (active); in test [3], 6.31 µM (active); in test [4], 3.98 µM (active).
With `CCN1C(=O)N2Cc3cc(OC)cc(OC)c3[C@@H](C)C=C2C12CCN(Cc1cc(C)cc(C)c1)CC2`, the Potency in test [1] is 18.6 µM (active); in test [2] it was 14.8 µM (active); in test [3] it was 28.2 µM (active); in test [4] it was 25.1 µM (active).
As to `CCCCCCCCCCCCCCCC[N+](C)(C)Cc1ccccc1`, the Potency in test [1] was 2.37 µM (active); in test [2], 1.88 µM (active); in test [3] it was 8.2 µM (active); in test [4], 8.2 µM (active).
For the compound `C=CC(=O)N1CCC[C@@H](n2nc(-c3ccc(Oc4ccccc4)cc3)c3c(N)ncnc32)C1`, the Potency in test [1] was 1.64 µM (active) and 662 nM (active); in test [2], 1.3 µM (active) and 1.18 µM (active). The activity (max response) in test [3] was 5.79% (inactive). In addition, the Potency result in test [4] is “inactive”.
Consider `Cc1ccc(-c2ccccc2C#N)cc1`, for which the Potency entry in test [1], in test [2] and in test [4] was “inactive” throughout. Moreover, the activity (max response) in test [3] was 12.9% (inactive).
Regarding `C=CC(=O)Nc1cc(Nc2nccc(-c3cn(C)c4ccccc34)n2)c(OC)cc1N(C)CCN(C)C`, the Potency in test [1] was 1.46 µM (active); in test [2] it was 0.934 µM (active); in test [3] it was 2 µM (active); in test [4], 3.98 µM (active).
For `C=CC(=O)Nc1cccc(Nc2nc(Nc3ccc(OCCOC)cc3)ncc2F)c1`, the Potency in test [1] was 0.468 µM (active); in test [2] it was 0.651 µM (active); in test [3], 15.8 µM (active); in test [4], 3.98 µM (active).
As for `CC(C)C[C@@H](N)C(=O)O`, the Potency entry in test [1], in test [2] and in test [4] was “inactive” throughout. The activity (max response) in test [3] was 8.35% (inactive).
For the compound `O=C(c1ccc(F)c(F)c1Nc1ccc(I)cc1F)N1CC(O)([C@@H]2CCCCN2)C1`, the Potency was 326 nM (active) and 235 nM (active) in test [1]; 231 nM (active) and 296 nM (active) in test [2]; 12.6 µM (active) in test [3]; 5.62 µM (active) in test [4].
Take `C/C(=N/NC(=O)c1ccncc1)C(=O)O`: the Potency result in test [1], in test [2] and in test [4] was “inactive” in each case. The activity (max response) in test [3] is 7.83% (inactive).
Turning to `CC1(C)S[C@@H]2[C@H](NC(=O)Cc3ccccc3)C(=O)N2[C@H]1C(=O)O` (tested in a mixture with another compound), the Potency result in test [1], in test [2] and in test [4] was “inactive” each time. Also, in test [3], the activity (max response) was 7.44% (inactive).
On to `CC(=O)O[C@]1(C(C)=O)CC[C@H]2[C@@H]3C=C(C)C4=CC(=O)CC[C@]4(C)[C@H]3CC[C@@]21C`, for which the Potency entry in test [1] is “inactive and 16.6 µM (active)”; in test [2] it was 14.8 µM (active). Also, the activity (max response) in test [3] was 8.88% (inactive) and -22.2% (inactive). In addition, the Potency entry in test [4] is “inactive”.
As for `CC[C@@](C)(Nc1ccnc(-c2c[nH]c3ncccc23)n1)C(=O)NCC(F)(F)F`, the figures for the Potency in test [1] and in test [2] were 14.6 µM (active) and 16.4 µM (active), respectively. For the same compound, in test [3], the activity (max response) was 0.931% (inactive). For the same compound, the Potency result in test [4] was “inactive”.
In the same order, the values of `CN(C)/N=N/c1nc[nH]c1C(N)=O` are “inactive”, “inactive”, 10.5% (inactive) and “inactive”.
`Cc1cc(C)cc(OCC2CNC(=O)O2)c1` (configuration not stated): the Potency result in test [1], in test [2] and in test [4] was “inactive” in each case. Also, in test [3], the activity (max response) was 4.02% (inactive).
Take `C=CC(=O)N1CCC[C@H](n2c(=O)n(-c3ccc(Oc4ccccc4)cc3)c3c(N)ncnc32)C1`: the Potency in test [1] is 1.05 µM (active); in test [2] it was 1.66 µM (active); in test [3], 3.98 µM (active); in test [4] it was 8.91 µM (active).
As to `Cc1[nH]c2ccc(F)cc2c1-c1nc2c3cccnc3c3ncccc3c2[nH]1`, the Potency is 0.231 µM (active) in test [1], 0.184 µM (active) in test [2], 2.24 µM (active) in test [3] and 3.16 µM (active) in test [4].
In the same order, the values of `CCCC1(CCC)CCC2(CCN(CCCN(CC)CC)C2)CC1` are 2.35 µM (active), 2.31 µM (active), 3.55 µM (active) and 6.31 µM (active).
Regarding `C[C@]12CCCN1CC1=NNC(=O)c3cc(F)cc4[nH]c2c1c34`, the Potency in test [1] is 2.63 µM (active); in test [2] it was 6.61 µM (active). Also, in test [3], the activity (max response) is -23.5% (inactive). Moreover, the Potency entry in test [4] is “inactive”.
In the same order, the values of `O=C(O)c1ccccc1NCCc1ccccc1` are “inactive”, “inactive”, 9.86% (inactive) and “inactive”.
Consider `O=C1NC(=O)/C(=C/c2ccc3nccc(-c4ccncc4)c3c2)S1`, for which the Potency is 461 nM (active) and 372 nM (active) in test [1]; 820 nM (active) and 525 nM (active) in test [2]; 1 µM (active) in test [3]; 0.631 µM (active) in test [4].
For the compound `Cc1ncc(CO)c(C=O)c1O`, the Potency result in test [1], in test [2] and in test [4] was “inactive” in each case. Also, the activity (max response) in test [3] was -2.89% (inactive).
Take `C=CC(=O)Nc1cccc(Oc2nc(Nc3ccc(N4CCN(C)CC4)cc3)nc3ccsc23)c1`: the Potency in test [1] was 2.63 µM (active); in test [2] it was 3.32 µM (active); in test [3], 3.16 µM (active); in test [4], 5.01 µM (active).
